Among the test systems are NCI-H23 lung; NCI-H226 lung; NCI-H322M lung; HOP-62 NSCLC; NCI-H460 lung; NCI-H522 lung; A549/ATCC NSCLC; 786-0 renal; COLO 205 colon; DU-145 prostate; K-562 leukemia; MALME-3M melanoma; MDA-MB-231 breast; RXF 393 renal; SF-268 CNS; SF-295 CNS; SF-539 CNS; UACC-257 melanoma; M14 melanoma; HCT-15 colon.
What all share (experiment): NCI-60 one-dose screen, 48 h (100 = growth as untreated, 0 = no growth, -100 = all killed)
Holding throughout (details): 10 µM unless noted

This is part of a sample that, as a whole, favours compounds with a hit. Of some 83,000 tested, about 20% had one in any assay.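 Activity criterion: percent growth below 10, measured after cells in 96-well plates were exposed to a single compound concentration for 48 hours.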 A number with no mark means an inactive call. The source made the active and inactive calls.

Turning to `C=C1CC[C@@H]2[C@](C)(COC(C)=O)[C@H](OC(C)=O)CC[C@@]2(C)[C@@H]1CC(Nc1ccc(S(=O)(=O)Nc2cc(C)on2)cc1)C1=CCOC1=O` (stereo not given in full), the growth was 71% in the test with NCI-H23 lung; 79.5% with NCI-H226 lung; 80.4% with NCI-H322M lung; 60.2% in the test with HOP-62 NSCLC; 79.5% with NCI-H460 lung; -20.2% (active) with NCI-H522 lung. The growth was 72.2% in the test with A549/ATCC NSCLC; 89.8% with 786-0 renal; 29% in the test on COLO 205 colon; 71.1% with DU-145 prostate; 9.67% (active) in the test on K-562 leukemia; 56.6% in the test on MALME-3M melanoma. Further, the growth was 61.1% with MDA-MB-231 breast; 29.8% with RXF 393 renal; 67.3% in the test on SF-268 CNS; 100% in the test with SF-295 CNS; 6.3% (active) in the test on SF-539 CNS; 68.9% in the test with UACC-257 melanoma. The growth in the test on M14 melanoma was 29.9%; in the test with HCT-15 colon it was 0.176% (active).

With `CC(C)C(=O)Cc1cnccn1`, the growth with NCI-H23 lung was 93.7%; in the test on NCI-H226 lung, 110%; with NCI-H322M lung, 103%; with HOP-62 NSCLC, 106%; in the test on NCI-H460 lung, 103%; in the test on NCI-H522 lung it was 109%. Also, the growth in the test with A549/ATCC NSCLC is 96.5%; with 786-0 renal, 109%; in the test with COLO 205 colon, 113%; in the test on DU-145 prostate it was 111%; with K-562 leukemia, 114%; in the test with MALME-3M melanoma, 111%. Besides, the growth with MDA-MB-231 breast is 119%; in the test on RXF 393 renal it was 106%; in the test on SF-268 CNS, 114%; in the test on SF-295 CNS, 91%; in the test with SF-539 CNS, 105%; with UACC-257 melanoma, 97.8%. The growth with M14 melanoma was 112%; in the test with HCT-15 colon, 107%.

`CCCCN(CCCC)CCCOC(=O)c1ccc(N)cc1`: the growth in the test on NCI-H23 lung is 96.1%; in the test on NCI-H226 lung it was 76.8%; in the test on NCI-H322M lung, 98.2%; in the test on HOP-62 NSCLC, 88.7%; in the test on NCI-H460 lung, 78.4%; in the test on NCI-H522 lung, 67%. Further, the growth in the test on A549/ATCC NSCLC is 70.9%; with 786-0 renal it was 95.4%; in the test on COLO 205 colon, 57.3%; in the test on DU-145 prostate it was 88.2%; with K-562 leukemia it was 96.5%; in the test on MALME-3M melanoma, 93%. For the same molecule, the growth with MDA-MB-231 breast was 86.8%; in the test with RXF 393 renal it was 92.1%; in the test on SF-268 CNS, 96.3%; in the test with SF-295 CNS, 84.5%; in the test on SF-539 CNS it was 94.4%; in the test with UACC-257 melanoma, 88%. The results for the growth in the test with M14 melanoma and with HCT-15 colon were 93.7% and 101%, respectively.

For `Cc1cc(NC(=O)Nc2cc(Cl)ccc2C)no1`, the growth with NCI-H23 lung was 88.3%; in the test on NCI-H226 lung it was 105%; in the test on NCI-H322M lung, 146%; in the test on HOP-62 NSCLC, 96.2%; in the test on NCI-H460 lung, 102%; in the test with NCI-H522 lung, 103%. In addition, the growth was 108% in the test on A549/ATCC NSCLC; 102% with 786-0 renal; 143% in the test with COLO 205 colon; 111% in the test on DU-145 prostate; 80.8% in the test on K-562 leukemia; 191% with MALME-3M melanoma. Besides, the growth with MDA-MB-231 breast was 100%; in the test with RXF 393 renal it was 126%; in the test with SF-268 CNS it was 100%; in the test on SF-295 CNS, 112%; in the test with SF-539 CNS, 94.1%; with UACC-257 melanoma, 115%. Also, the growth in the test on M14 melanoma was 109%; in the test with HCT-15 colon, 100%.

As for `C[n+]1c2ccccc2c(NC2CCNCC2)c2[nH]c3ccccc3c21`, the growth in the test with NCI-H23 lung is 3.72% (active); in the test with NCI-H226 lung, 6.63% (active); in the test on NCI-H322M lung, -38.2% (active); with HOP-62 NSCLC it was 26.5%; in the test on NCI-H460 lung, -0.0252% (active); with NCI-H522 lung it was -73.2% (active). The growth was 1.98% (active) with A549/ATCC NSCLC; 58% in the test on 786-0 renal; -1.65% (active) in the test with COLO 205 colon; -1.88% (active) with DU-145 prostate; 12.7% with K-562 leukemia; -15.7% (active) in the test on MALME-3M melanoma. Further, the growth in the test with MDA-MB-231 breast is 17.1%; in the test on RXF 393 renal it was -13.7% (active); in the test on SF-268 CNS, -31% (active); with SF-295 CNS, 13.6%; with SF-539 CNS it was 16.7%; with UACC-257 melanoma, 57.2%. The growth in the test on M14 melanoma was 60.1%; with HCT-15 colon it was 87.5%.

As to `Cc1ccccc1NC(=O)c1cc2ccccc2cc1O`, the growth is 10.9% in the test with NCI-H23 lung; 77.1% with NCI-H226 lung; 24.6% in the test on NCI-H322M lung; 39.2% with HOP-62 NSCLC; 38% with NCI-H460 lung; 12.2% in the test on NCI-H522 lung. The growth in the test on A549/ATCC NSCLC is 39.3%; in the test with 786-0 renal, 54.9%; in the test with COLO 205 colon, 119%; in the test with DU-145 prostate, 20.2%; in the test on K-562 leukemia, 10.9%; in the test with MALME-3M melanoma, -6.19% (active). Further, the growth with MDA-MB-231 breast is 70.6%; in the test with RXF 393 renal, 22.2%; with SF-268 CNS, 21.1%; in the test on SF-295 CNS, 86.4%; with SF-539 CNS, 64.4%; in the test on UACC-257 melanoma, 68.1%. Further, the growth with M14 melanoma was 58.1%; with HCT-15 colon, 48.5%.

As for `O=[N+]([O-])c1ccc(N/N=C\c2ccccc2[N+](=O)[O-])nc1`, the growth in the test with NCI-H23 lung was 98.2%; in the test with NCI-H226 lung, 106%; with NCI-H322M lung, 105%; with HOP-62 NSCLC, 123%; in the test with NCI-H460 lung, 101%; with NCI-H522 lung, 97.5%. In addition, the growth in the test on A549/ATCC NSCLC is 92.2%; in the test with 786-0 renal it was 104%; with COLO 205 colon it was 133%; in the test with DU-145 prostate, 101%; in the test with K-562 leukemia, 94.6%; with MALME-3M melanoma it was 117%. In addition, the growth is 110% in the test on MDA-MB-231 breast; 102% in the test with RXF 393 renal; 107% with SF-268 CNS; 103% in the test with SF-295 CNS; 109% in the test with SF-539 CNS; 119% in the test on UACC-257 melanoma. In addition, the values for the growth with M14 melanoma and in the test on HCT-15 colon were 126% and 100%, respectively.

Regarding `CCC1=C(c2ccc(OC)cc2)C(C)(C)Oc2c1ccc(O)c2CN1CCCC1`, the growth with NCI-H23 lung is 13.1%; in the test with NCI-H226 lung it was 29%; in the test with NCI-H322M lung it was 47.7%; in the test on HOP-62 NSCLC, 18.7%; in the test with NCI-H460 lung, -38.1% (active); with NCI-H522 lung, 30.4%. Besides, the growth with A549/ATCC NSCLC was 67.1%; with 786-0 renal, 34.2%; with COLO 205 colon it was 77.1%; in the test with DU-145 prostate it was 64.8%; in the test on K-562 leukemia, -24.9% (active); with MALME-3M melanoma, -9.28% (active). Besides, the growth is 24.2% in the test with MDA-MB-231 breast; 14.9% in the test on RXF 393 renal; 54.3% with SF-268 CNS; -44% (active) with SF-295 CNS; 69.3% in the test on SF-539 CNS; -16.1% (active) in the test on UACC-257 melanoma. Moreover, the growth in the test on M14 melanoma is -75.8% (active); with HCT-15 colon it was 8.13% (active).

For the origin of these results see PubChem BioAssay (NCI).
